Experimental data taken from PubChem BioAssay (EPA / NIEHS).
Calls of active or inactive are those of the source. The calls were made as follows: active = hit-call score of the fitted dose curve at least 0.9, where 1 is the maximum; inactive = score below 0.9.

Experiment: CCTE_Padilla_ZF_144hpf_TERATOSCORE: (Legacy) CCTE's 144 Hour Post-fertilization zebrafish Assay Teratoscore, Padilla Lab (AID 2283679);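 as to AC50: zebrafish embryos with chorions exposed by immersion from 6-8 hpf to 5 dpf with daily renewal; teratogenicity score from eye scoring of death hatching and malformations at 144 hpf; higher score means more developmental defects relative to DMSO baseline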
Outline: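 Larvae scored by eye at 144 hpf for death, hatching and malformations after a day in clean Hanks'. Before that, daily-renewed exposure at 80 uM (0.4% DMSO, 26C) from roughly 6-8 hpf through 5 dpf, 4 embryos per chemical.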

Row | SMILES | AC50 | outcome
1 | CC(C)C(=O)Nc1ccc([N+](=O)[O-])c(C(F)(F)F)c1 | 14.2 µM (active) | 
2 | OCC(CO)(CO)CO |  | inactive
3 | CCCCOC(=O)c1ccccc1 | 59.1 µM (active) | 
4 | COc1cc2c(c(OC)c1OC)-c1ccc(OC)c(=O)cc1[C@@H](NC(C)=O)CC2 | 61.5 µM (active) | 
5 | c1ccc(C(O[C@@H]2CCCN(CCc3ccc4c(c3)OCO4)C2)c2ccccc2)cc1 | 2.1 µM (active) | 
6 | O=c1[nH]cnc2c1ncn2[C@H]1CC[C@@H](CO)O1 |  | inactive
7 | CCCCC(CC)C(=O)OCCOCCOCCOC(=O)C(CC)CCCC (stereo not given) | 4.5 µM (active) | 
8 | CCN(CC)C(=S)SSC(=S)N(CC)CC | 0.183 µM (active) | 
9 | CC[C@H](C)C(=O)O[C@H]1C[C@H](O)C=C2C=C[C@H](C)[C@H](CC[C@@H](O)C[C@@H](O)CC(=O)O)[C@H]21 |  | inactive
10 | O=C(O)c1cccc(C[C@@H]2COc3ccc(OCc4nc5cc(F)ccc5s4)cc3[C@@H]2O)c1 | 0.463 µM (active) | 
